Data from the supplement of paper PMC8726507.
A number with no mark means an inactive call.

Test system: Plasmodium falciparum NF54-HGL (transmission to Anopheles stephensi)
Test: percentage of barcode signal found in uninfected mosquitoes (transmission-blocking activity); higher = stronger blocking of transmission to mosquito, active = 80 or more
Conditions: 10 µM; gametocyte preincubation time 24 h; readout time post-feed 8 days
Protocol: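 The mixture was fed to Anopheles stephensi in 96-well plates as blood meals tagged with DNA-barcoded Asaia bacteria. Eight days later, mosquitoes were classed infected or uninfected by luminescence (mean + 5 SD of unfed controls). Barcodes were quantified by Luminex MagPlex-TAG in the pooled uninfected and infected Asaia cultures, background-corrected, and the score is % of barcode signal in uninfected mosquitoes = 100*Iu/(Iu+Ii).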

Row | SMILES | percentage of barcode signal found in uninfected mosquitoes [%]
1 | CCc1nn(C)c(C(=O)NCc2ccc(Oc3ccc(C)cc3)cc2)c1Cl | 25.8
2 | CC1COC(Cn2cncn2)(c2ccc(Oc3ccc(Cl)cc3)cc2Cl)O1 (centres undefined) | 19.1
3 | Cc1cc(C2=NOC(c3cc(Cl)c(F)c(Cl)c3)(C(F)(F)F)C2)ccc1C(=O)NCc1ccc2c(c1)C(C)(C)OB2O (centres undefined) | 43.3
4 | Nc1c2c(nc3sc4c(c13)CCCC4)CCCC2 | 42
5 | CO/C=C(/C(=O)OC)c1ccccc1Oc1cc(Oc2ccccc2C#N)ncn1 | 69.5
6 | Cc1nn(Cc2ccccc2)c(Cl)c1C(=O)NC1CCCCCC1 | 2.01
7 | CC(C)(C)C(O)C(Oc1ccc(-c2ccccc2)cc1)n1cncn1 (centres undefined) | -1.02
8 | CC1(C)OB(O)c2ccc(C3=NOC(c4cc(Cl)c(F)c(Cl)c4)(C(F)(F)F)C3)cc21 (centres undefined) | -4.84

Same assay, conditions: 20 µM; gametocyte preincubation time 24 h; readout time post-feed 8 days

Row | SMILES | percentage of barcode signal found in uninfected mosquitoes
9 | CO/N=C(\C(=O)OC)c1ccccc1CO/N=C(\C)c1cccc(C(F)(F)F)c1 | 83.6% (active)
10 | O=C1O[C@@H](COc2ccon2)CN1c1cc(F)c(C2=CCN(Cc3ccccc3)CC2)c(F)c1 | 29.7%
11 | O=C1O[C@@H](CO)CN1c1cc(F)c(C2=CCN(Cc3ccccc3)CC2)c(F)c1 | 0.248%
12 | CO[C@@H]1CN(c2ccc(C#CC3(O)CN4CCC3CC4)c(Cc3ccccc3)n2)C[C@H]1O (some centres undefined) | 43%
13 | Cc1nn(C)c(C)c1NS(=O)(=O)c1c(Cl)cc(-c2ccnc(N3CCNCC3)c2)cc1Cl | 48.9%
14 | Cc1cccc(C(=O)Nc2ccnc(N(C)C3CCN(CC(C)C)CC3)c2)c1 | 46.4%
